# Experimental data taken from PubChem BioAssay (Tox21).
# “And” between values parts separate entries of the source, which are not always exact repeats. Equal entries are not always repeated. Records with an inconclusive call do not appear. Entries that show only a call come without a potency. The source holds several records for some structures; these can differ, active in one and inactive in another. The source made the active and inactive calls. Unless noted, the call rests on the fitted dose curve; in most records, active means well fitted curve in the direction sought with a large enough effect in the repeat runs; inconclusive means weak or mixed curves; inactive means no such curve, though single readings can be large; an effect the other way counts as inactive or inconclusive.
# Key:
# [1] = qHTS assay to identify small molecule antagonists of the constitutive androstane receptor (CAR) signaling pathway - cell viability counter screen (AID 1224837); further: nearly all actives have a fitted effect of over 45% in size
# Summary of the method: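 HepG2 cells stably expressing hCAR and a CYP2B6-2.2kb reporter were plated and pre-incubated 4 hr at 37 C/5% CO2, then given compounds at 15 concentrations plus 50 nM CITCO (final). After 23 hr, viability was read by CellTiter-Fluor fluorescence.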
# [2] = qHTS assay to identify small molecule antagonists of the estrogen related receptor signaling pathway with the pleiotropic PPARgamma coactivator (PGC) from Tox21 10K library - cell viability counter screen (AID 1224840; active means well fitted cell-killing curve with a large enough effect in the repeat runs, not every such curve was filed as active; further: nearly all actives have a fitted effect of over 40% in size)
# Summary of the method: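 PGC/ERR cells were seeded at 2,000 cells/well and left 6 hours at 37 C/5% CO2 before pin-tool addition of compounds in DMSO. After 17.5 hours at 37 C, CellTiter-Fluor was added and fluorescence read 30 minutes later.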
# [3] = molecular target: Thyrotropin receptor (Homo sapiens) (UniProt P16473); assay: qHTS assay to identify small molecule agonists of the thyroid stimulating hormone receptor (TSHR) signaling pathway (AID 1224843; calls by dose curve; further: nearly all actives have a fitted effect of over 45% in size; further: potency means the concentration at half of the fitted maximal effect)
# Chain of Thyrotropin receptor (Homo sapiens) (P16473 whole entry, looked up): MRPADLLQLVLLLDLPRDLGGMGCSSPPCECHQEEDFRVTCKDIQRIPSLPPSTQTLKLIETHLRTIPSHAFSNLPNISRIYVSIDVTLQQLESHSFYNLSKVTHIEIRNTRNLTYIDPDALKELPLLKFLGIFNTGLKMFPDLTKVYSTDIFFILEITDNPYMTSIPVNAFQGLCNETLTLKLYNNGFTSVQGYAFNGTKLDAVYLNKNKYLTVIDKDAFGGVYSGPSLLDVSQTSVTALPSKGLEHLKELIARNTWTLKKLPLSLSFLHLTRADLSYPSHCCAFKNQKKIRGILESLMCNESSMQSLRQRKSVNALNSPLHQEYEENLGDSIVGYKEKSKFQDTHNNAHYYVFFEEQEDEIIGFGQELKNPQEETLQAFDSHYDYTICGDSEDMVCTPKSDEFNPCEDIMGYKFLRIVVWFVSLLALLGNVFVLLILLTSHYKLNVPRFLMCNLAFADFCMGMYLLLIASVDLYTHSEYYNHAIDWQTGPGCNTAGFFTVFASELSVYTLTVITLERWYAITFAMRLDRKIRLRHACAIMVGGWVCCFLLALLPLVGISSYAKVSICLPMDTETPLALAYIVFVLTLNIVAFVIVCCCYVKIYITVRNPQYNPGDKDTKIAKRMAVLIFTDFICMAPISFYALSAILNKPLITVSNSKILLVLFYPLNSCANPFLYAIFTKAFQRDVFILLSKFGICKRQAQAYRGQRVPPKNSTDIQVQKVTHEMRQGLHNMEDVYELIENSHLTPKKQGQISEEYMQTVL
# Summary of the method: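 Cell line HEK293 with TSHR; density 800/well. Exposure 30 min RT. Readout HTRF cAMP (cAMP-d2/anti-cAMP-cryptate), 1 h RT before reading.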
# [4] = qHTS assay to identify small molecule agonists of the hypoxia (HIF-1) signaling pathway - cell viability counter screen (AID 1224844; calls by dose curve; further: nearly all actives have a fitted effect of over 50% in size)
# Summary of the method: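 HRE-bla ME-180 cells in medium with 0.5% dialyzed FBS were preincubated 5 hrs at 37C, exposed to compounds for 17 hrs, then viability was read as CellTiter-Glo luminescence after 30 min at room temperature, in the reporter wells.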
# [5] = qHTS assay to identify small molecule agonists of the hypoxia (HIF-1) signaling pathway (AID 1224846; active means well fitted activation curve with a large enough effect in the signal ratio in the repeat runs, not every such curve was filed as active; the % refers to the signal ratio)
# Summary of the method: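 HRE-bla ME-180 cells (beta-lactamase reporter under hypoxia response element) were plated at 2,000 cells/well in medium with 0.5% dialyzed FBS, rested 5 hrs, then given compounds in DMSO for 17 hrs at 37C, 5% CO2. Reporter induction was read with CCF4-AM FRET substrate.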
# [6] = qHTS assay to identify small molecule agonists of H2AX - cell viability counter screen (AID 1224847; calls by dose curve; further: nearly all actives have a fitted effect of over 30% in size; further: potency means the concentration at half of the fitted maximal effect; on activity change, negative = cytotoxicity: top concentration of the series differs between compounds)
# Summary of the method: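 Read-out: CellTiter-Glo luminescence, 30 min RT. Cells: wild-type CHO-K1, 1000/well, 10% FBS, plated overnight at 37C. Treatment: 15 concentrations, 3 hr, 37C, 0.76% DMSO.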
# [7] = qHTS RealTime-Glo MT Cell Viability Assay in HEK293 cells - 32 hour (AID 1224868); further: top concentration of the series differs between compounds; nearly all actives have a fitted effect of over 50% in size
# Summary of the method: (§1)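 HEK293 cells were seeded at 600 cells/well together with NanoLuc luciferase and cell-permeant prosubstrate, preincubated 5 h at 37 C/5% CO2, then given compound in DMSO by pintool. Luminescence from viable-cell prosubstrate reduction was read repeatedly over 40 h.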
# [8] = A CellTox Green Cytotoxicity Assay to monitor cytotoxicity in HEK293 cells - 0 hour (AID 1224869); further: nearly all actives have a fitted effect of over 50% in size
# Summary of the method: (§2)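 HEK293 cells premixed with CellTox Green dye were seeded at 600 cells/well and left 5 h at 37 C/5% CO2 before pin transfer of 23 nL compound in DMSO. Fluorescence from dye bound to dead-cell DNA was read during 40 h treatment.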
# [9] = qHTS RealTime-Glo MT Cell Viability Assay in HepG2 cells - 40 hour (AID 1224870); further: nearly all actives have a fitted effect of over 50% in size
# Summary of the method: (§3)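 HepG2 cells mixed with RealTime-Glo MT reagents (NanoLuc plus cell-permeant prosubstrate) were seeded at 600 cells/well, incubated 5 h at 37 C/5% CO2, then pinned with compounds in DMSO; nonlytic luminescence tracked viability during 40 h treatment.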
# [10] = A CellTox Green Cytotoxicity Assay to monitor cytotoxicity in HEK293 cells - 40 hour (AID 1224871); further: nearly all actives have a fitted effect of over 45% in size; further: potency means the concentration at half of the fitted maximal effect
# Summary of the method: as §2
# [11] = qHTS RealTime-Glo MT Cell Viability Assay in HEK293 cells - 16 hour (AID 1224872)
# Summary of the method: as §1
# [12] = qHTS RealTime-Glo MT Cell Viability Assay in HepG2 cells - 8 hour (AID 1224873); further: nearly all actives have a fitted effect of over 55% in size
# Summary of the method: as §3
# [13] = qHTS RealTime-Glo MT Cell Viability Assay in HEK293 cells - 40 hour (AID 1224874); settings: RealTime-Glo luminescence; max response: stronger effect = lower value; further: nearly all actives have a fitted effect of over 50% in size
# Summary of the method: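 HEK293 cells mixed with RealTime-Glo reagents (NanoLuc plus cell-permeant prosubstrate) at 600 cells/well, preincubated 5 h at 37 C/5% CO2, then given 23 nL compound in DMSO. Nonlytic luminescence from viable cells was read at 0, 8, 16, 24, 32 and 40 h.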
# [14] = A CellTox Green Cytotoxicity Assay to monitor cytotoxicity in HEK293 cells - 24 hour (AID 1224875); further: nearly all actives have a fitted effect of over 45% in size
# Summary of the method: as §2
# [15] = A CellTox Green Cytotoxicity Assay to monitor cytotoxicity in HepG2 cells - 16 hour (AID 1224876); further: nearly all actives have a fitted effect of over 45% in size
# Summary of the method: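 HepG2 cells were seeded together with the CellTox Green dye at 600 cells/well, left 5 h at 37 C/5% CO2, then given compounds in DMSO. Fluorescence from dye bound to dead-cell DNA was read repeatedly over 40 h of treatment at 37 C.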
# [16] = qHTS RealTime-Glo MT Cell Viability Assay in HepG2 cells - 24 hour (AID 1224867); further: nearly all actives have a fitted effect of over 50% in size
# Summary of the method: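 HepG2 cells were seeded at 600 cells/well together with NanoLuc luciferase and a cell-permeant prosubstrate, preincubated 5 h at 37 C/5% CO2, then pin-dosed with compounds in DMSO. Nonlytic luminescence from viable cells was read at each time point.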
# [17] = qHTS assay to identify small molecule agonists of H2AX (AID 1224845; active means well fitted activation curve with a large enough effect in the signal ratio in the repeat runs, not every such curve was filed as active; the % refers to the signal ratio; further: potency means the concentration at half of the fitted maximal effect)
# Summary of the method: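 Wild-type CHO-K1 cells plated overnight, then exposed 3 hr at 37C to compounds at 15 concentrations (0.76% DMSO). Lysed, then HTRF anti-pH2AX(S139)-cryptate/anti-H2AX-d2 detection after 24 hr at room temperature; emissions 665 and 620 nm.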
# [18] = qHTS assay to identify small molecule agonists of the estrogen related receptor (ERR) signaling pathway from Tox21 library (AID 1224849; calls by dose curve; further: nearly all actives have a fitted effect of over 15% in size); settings: ERR reporter cell line, ONE-Glo luciferase, 18 h; at 92.4 µM (top of the series)
# Summary of the method: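 ERR reporter cell line (NTP) seeded, rested 6 h at 37 C/5% CO2, then pinned with Tox21 compounds in DMSO. After 18 h at 37 C, ONE-Glo luciferase luminescence was read following 30 min at room temperature.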
# [19] = molecular target: Nuclear receptor subfamily 1 group I member 3 (Homo sapiens) (UniProt Q14994); assay: qHTS assay to identify small molecule agonists of the constitutive androstane receptor (CAR) signaling pathway (AID 1224839);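 further: HepG2 cells stably carrying human CAR and a CYP2B6 luciferase reporter; nearly all actives have a fitted effect of over 15% in size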
# Chain of Nuclear receptor subfamily 1 group I member 3 (Homo sapiens) (Q14994 whole entry, looked up): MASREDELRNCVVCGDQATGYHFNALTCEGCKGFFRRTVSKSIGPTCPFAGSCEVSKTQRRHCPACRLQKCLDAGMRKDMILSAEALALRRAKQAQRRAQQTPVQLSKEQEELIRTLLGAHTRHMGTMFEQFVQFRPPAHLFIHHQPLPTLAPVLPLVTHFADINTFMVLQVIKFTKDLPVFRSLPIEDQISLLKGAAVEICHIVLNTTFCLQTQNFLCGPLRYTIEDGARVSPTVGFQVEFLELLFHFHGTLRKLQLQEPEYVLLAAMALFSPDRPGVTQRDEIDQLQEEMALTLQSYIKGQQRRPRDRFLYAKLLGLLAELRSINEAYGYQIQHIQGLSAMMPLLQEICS
# Summary of the method: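 In this screen, CAR-driven CYP2B6 promoter activity is measured by luminescence in HepG2-CYP2B6-hCAR cells after 24 h with test compounds and 0.75 uM PK11195 (final concentration).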
structure (smiles),measurement,setting,value
Cc1ccc(S(N)(=O)=O)cc1,Potency,[1],inactive
same,Potency,[2],inactive
same,Potency,[3],inactive
same,Potency,[4],inactive
same,outcome,[5],inactive
same,Potency,[6],inactive
same,Potency,[7],inactive
same,outcome,[8],inactive
same,outcome,[9],inactive
same,Potency,[10],inactive
same,Potency,[11],inactive
same,outcome,[12],inactive
same,max response,[13],1.64% (inactive)
same,Potency,[14],inactive
same,Potency,[15],inactive
OCc1cccnc1,Potency,[1],inactive
same,Potency,[2],inactive
same,Potency,[4],inactive
same,Potency,[6],inactive
same,Potency,[7],inactive
same,outcome,[8],inactive
same,outcome,[9],inactive
same,Potency,[10],inactive
same,Potency,[11],inactive
same,outcome,[12],inactive
same,max response,[13],-2.21% (inactive) and -1.61% (inactive)
same,Potency,[14],inactive
same,Potency,[15],inactive
Cc1cnc(C(=O)NCCc2ccc(S(=O)(=O)NC(=O)NC3CCCCC3)cc2)cn1,Potency,[1],inactive
same,Potency,[2],inactive
same,Potency,[3],inactive
same,Potency,[4],inactive
same,Potency,[6],inactive
same,outcome,[16],inactive
same,Potency,[7],inactive
same,outcome,[8],inactive
same,outcome,[9],inactive
same,Potency,[10],inactive
same,Potency,[11],inactive
same,outcome,[12],inactive
same,max response,[13],11.5% (inactive) and 10.1% (inactive)
same,Potency,[14],inactive
same,Potency,[15],inactive
CCCCCCCCCC,Potency,[1],inactive
same,Potency,[2],inactive
same,Potency,[3],inactive
same,Potency,[4],inactive
same,Potency,[17],inactive
same,outcome,[5],inactive
same,Potency,[6],inactive
same,outcome,[16],inactive
same,Potency,[7],inactive
same,outcome,[8],inactive
same,outcome,[9],inactive
same,Potency,[10],inactive
same,Potency,[11],inactive
same,max response,[13],1.13% (inactive) and 22.3% (inactive)
same,Potency,[14],inactive
same,Potency,[15],inactive
O=C(O)c1ccc2c(c1)C(=O)OC2=O,Potency,[1],inactive
same,Potency,[2],inactive
same,Potency,[3],inactive
same,Potency,[4],inactive
same,Potency,[17],inactive
same,outcome,[5],inactive
same,Potency,[6],inactive
same,outcome,[16],inactive
same,Potency,[7],inactive
same,outcome,[8],inactive
same,outcome,[9],inactive
same,Potency,[10],inactive
same,Potency,[11],inactive
same,max response,[13],5.17% (inactive) and 0.547% (inactive)
same,Potency,[14],inactive
same,Potency,[15],inactive
CC(=O)CC(=O)Nc1ccccc1,Potency,[1],inactive
same,Potency,[2],inactive
same,Potency,[3],19.3 µM (active) and inactive
same,Potency,[4],inactive
same,Potency,[17],inactive
same,outcome,[5],inactive
same,Potency,[6],inactive
same,outcome,[16],inactive
same,Potency,[7],inactive
same,outcome,[8],inactive
same,outcome,[9],inactive
same,Potency,[10],inactive
same,Potency,[11],inactive
same,max response,[13],-1.61% (inactive) and 1.86% (inactive)
same,Potency,[14],inactive
same,Potency,[15],inactive
COc1ccc(Nc2ccccc2)c(C)c1,Potency,[1],inactive
same,Potency,[2],inactive
same,Potency,[3],inactive
same,Potency,[4],inactive
same,Potency,[17],inactive
same,outcome,[5],inactive
same,Potency,[6],inactive and 101 µM (active)
same,"activity change, positive = activation",[18],-0.657% (inactive)
same,outcome,[16],inactive
same,Potency,[7],inactive
same,outcome,[8],inactive
same,outcome,[9],inactive
same,Potency,[10],inactive and 43.6 µM (active)
same,Potency,[11],inactive
same,outcome,[12],inactive
same,max response,[13],2.22% (inactive) and -26.6% (inactive)
same,Potency,[14],inactive
same,Potency,[15],inactive
C#C[C@]1(O)CC[C@H]2[C@@H]3CCC4=CC(=O)CC[C@@H]4[C@H]3CC[C@@]21C,Potency,[1],inactive
same,Potency,[19],inactive
same,Potency,[2],inactive
same,Potency,[3],inactive
same,Potency,[4],inactive
same,Potency,[17],28.4 µM (active) and 19.6 µM (active)
same,Potency,[6],inactive
same,Potency,[7],inactive
same,outcome,[8],inactive
same,outcome,[9],inactive
same,Potency,[10],inactive
same,Potency,[11],inactive
same,outcome,[12],inactive
same,max response,[13],-16% (inactive)
same,Potency,[14],inactive
same,Potency,[15],inactive
CCN(CC)CCCC(C)Nc1ccnc2cc(Cl)ccc12 (configuration not stated),"viability change, negative = cytotoxic",[2],-1.36% [at 8.39 µM] (inactive) and -20.9% [at 19 µM] (inactive)
same,"activity change, negative = cytotoxicity",[4],-3.66% [at 15.8 µM] (inactive)
same,"activity change, negative = cytotoxicity",[6],0.575% [at 14 µM] (inactive) and -2.97% [at 31.6 µM] (inactive)
same,"activity change, negative = cytotoxicity",[16],1.52% [at 6.97 µM] (inactive) and -6.42% [at 15.8 µM] (inactive)
same,"activity change, negative = cytotoxic",[7],-16.4% [at 6.97 µM] (inactive)
same,cytotoxicity,[8],0.802% [at 6.97 µM] (inactive) and -1.16% [at 15.8 µM] (inactive)
same,"activity change, negative = cytotoxic",[9],-2.02% [at 6.97 µM] (inactive) and -2.98% [at 15.8 µM] (inactive)
same,cytotoxicity increase,[10],-14.6% [at 6.97 µM] (inactive) and 9.06% [at 15.8 µM] (inactive)
same,"activity change, negative = cytotoxicity",[11],-11.3% [at 6.97 µM] (inactive)
same,"viability change, negative = cytotoxic",[12],-1.01% [at 6.97 µM] (inactive) and -3.34% [at 15.8 µM] (inactive)
same,max response,[13],-13.9% (inactive)
same,cytotoxicity increase,[15],-7.78% [at 6.97 µM] (inactive) and 19.1% [at 15.8 µM] (inactive)
